This is an account of results in PubChem BioAssay (NCATS).

A number with no mark means an inactive call. Results filed as inconclusive are left out. Calls of active or inactive are those of the source. Calls follow the shape of the dose curve; as a rule, active = well fitted curve in the direction sought with a large enough effect; inconclusive = small, poorly fitted or top-dose-only effect, or another doubt; inactive = no such curve, though single readings can be large; an effect the other way counts as inactive or inconclusive.

The target in assay [1] is Glutathione peroxidase 1 (Homo sapiens) (UniProt P07203). As to the kind of experiment: Primary qHTS Assay for Inhibitors of Recombinant Selenoprotein Glutathione Peroxidase 1 (GPX1) (AID 1845191). Also: nearly all actives have a fitted effect of over 65% in size. As to activity, negative = inhibition: % is scaled to controls: 0 for no effect and ±100 for the full control effect. The method, boiled down:
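NADPH consumption tracked by fluorescence at 340/450 nm between t=0 and t=15 min, room temperature. Final mix: 10 nM GPX1, 100 nM glutathione reductase, 1 mM GSH, 0.5 mM NADPH, 0.5 mM cumene hydroperoxide, 0.01% BSA; 30 min compound–enzyme preincubation.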

Assay [2] concerns the target Phospholipid hydroperoxide glutathione peroxidase GPX4 (Homo sapiens) (UniProt P36969). As to the kind of experiment: Primary qHTS Assay for Inhibitors of Recombinant Selenoprotein Glutathione Peroxidase 4 (GPX4) (AID 1845192). Also: nearly all actives have a fitted effect of over 65% in size. The essentials: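 NADPH consumption followed by fluorescence at 340/450 nm, t=0 and after 15 min at room temperature. Reaction started with cumene hydroperoxide (0.5 mM final) after 30 min compound–GPX4 preincubation; final 200 nM GPX4, 100 nM GR, 1 mM GSH, 0.5 mM NADPH.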
On the technique in general: qHTS replaces the single test concentration by a dilution series.

Assay [3] concerns the target Luciferin 4-monooxygenase (Photinus pyralis) (UniProt P08659). As to the kind of experiment: Primary firefly luciferase (FLuc) qHTS assay for identification of artifact compounds. (AID 1845220). Also: nearly all actives have a fitted effect of over 60% in size. Also: potency is read from the fitted curve at half-maximal effect. The essentials:
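FLuc 10 nM; luciferin 10 uM; ATP 10 uM; Tris-acetate pH 7.6, Mg-acetate 10 mM; 15 min RT preincubation; 5 min reaction; luminescence.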

Assay [4] can be described thus: Primary fluorescence-based thiol-reactive (MSTI) qHTS assay for identification of artifact compounds. (AID 1845221). Also: nearly all actives have a fitted effect of over 65% in size. Also: potency is read from the fitted curve at half-maximal effect.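 As to activity change, negative = thiol reactive: series mostly up to about 54 µM; thiol-reactive compounds lower the probe fluorescence signal.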 The method, boiled down: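 Probe: MSTI 4 uM, PBS pH 7.4, 2% DMSO. Incubation 1 h, RT, light-protected. Readout fluorescence 525/598 nm.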
The subject of assay [5] is Nanoluciferase (engineered Oplophorus gracilirostris luciferase). As to the kind of experiment: Primary Nanoluciferase (NLuc) qHTS assay for identification of artifact compounds. (AID 1845222).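 Also: NLuc secreted into diluted conditioned medium of S16 cells; series mostly up to about 54 µM; 0% = DMSO and -100% = no enzyme.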 The essentials: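 NLuc from S16 cell medium (1:55) plus test compounds, 15 min, room temperature. Luminescence after Nano-Glo (1:100) addition, 5 min.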
Assay [6] is described as follows: Primary redox qHTS assay for identification of artifact compounds. (AID 1845223).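 Also: 0% = DMSO and 100% = reference compound.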 The essentials:
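Redox-cycling detection via DTT (250 uM final) oxidation coupled to Amplex Red (25 uM)/HRP (250 mU/mL) in HBSS. 15 min preincubation plus 30 min after DTT, room temperature. Ex/Em 525/598 nm; 4-parameter Hill fit against DMSO and 10 uM DA3003.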

Phospholipid hydroperoxide glutathione peroxidase GPX4 (Homo sapiens), sequence (P36969 whole entry, looked up): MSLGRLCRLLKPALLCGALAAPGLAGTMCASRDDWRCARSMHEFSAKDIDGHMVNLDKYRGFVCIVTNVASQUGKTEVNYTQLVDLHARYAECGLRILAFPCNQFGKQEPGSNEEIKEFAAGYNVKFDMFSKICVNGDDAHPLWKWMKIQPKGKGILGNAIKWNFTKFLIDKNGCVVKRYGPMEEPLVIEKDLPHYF
Glutathione peroxidase 1 (Homo sapiens), sequence (P07203 whole entry, looked up): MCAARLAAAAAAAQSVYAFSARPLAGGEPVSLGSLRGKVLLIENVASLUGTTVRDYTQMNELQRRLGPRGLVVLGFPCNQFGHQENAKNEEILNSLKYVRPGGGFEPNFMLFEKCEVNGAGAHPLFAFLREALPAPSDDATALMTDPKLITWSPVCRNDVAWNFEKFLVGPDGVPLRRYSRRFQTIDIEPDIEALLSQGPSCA

`COc1cccc(CNc2ccc(S(=O)(=O)Nc3nc4ccccc4s3)cc2)c1O`: the Potency entry in assay [1], in assay [2], in assay [3], in assay [4] and in assay [5] was “inactive” throughout.
In the case of `Cc1onc(-c2c(Cl)cccc2Cl)c1CC(=O)NCc1ccc(OCC(F)(F)F)nc1`, the Potency entry in assay [1], in assay [2], in assay [3], in assay [4] and in assay [5] was “inactive” throughout.
With `Cc1cc(OCCN2CCOCC2)nn1-c1ccc2ccccc2c1`, the Potency entry in assay [1], in assay [2], in assay [3], in assay [4] and in assay [5] was “inactive” throughout.
As to `COc1cccc(OC)c1-c1cc(C(=O)N[C@@H](CC(C)C)C(=O)O)nn1-c1ccnc2cc(Cl)ccc12`, the Potency result in assay [1], in assay [2], in assay [3], in assay [4] and in assay [5] was “inactive” in each case.
For `C[C@@H]1O[C@@H](O[C@H]2[C@H](O)[C@@H](O[C@@H]3O[C@H](CO)[C@H](O)[C@H](O)[C@H]3O)[C@H](O[C@H]3CC[C@@]4(C)C(CC[C@]5(C)C4CC=C4[C@@H]6CC(C)(C)CC[C@]6(C(=O)O[C@@H]6O[C@H](CO)[C@@H](O)[C@H](O)[C@H]6O)CC[C@]45C)C3(C)C)O[C@@H]2C(=O)O)[C@H](O)[C@H](O)[C@H]1O` (stereo partly drawn), the Potency entry in assay [1] and in assay [2] was “inactive” each time. In addition, in assay [3], the outcome is “inactive [at 11.6 µM]”. Besides, in assay [4], the activity change, negative = thiol reactive was 349% [at 11.5 µM]. Besides, in assay [5], the activity, negative = inhibition was 2.46% [at 11.6 µM].
Regarding `C=C(C)[C@@H]1CC[C@]2(C(=O)O)CC[C@]3(C)[C@H](CCC4[C@@]5(C)CCC(=O)C(C)(C)C5C(O)C[C@]43C)C12` (stereo partly drawn), the Potency entry in assay [1], in assay [2], in assay [3], in assay [4] and in assay [5] was “inactive” throughout.
For the compound `CCOc1ncc(S(=O)(=O)N2CCN(CC)CC2)cc1-c1nc2c(CC)n(CCOC)nc2c(=O)[nH]1`, the Potency entry in assay [1], in assay [2], in assay [3], in assay [4] and in assay [5] was “inactive” throughout.
On to `NC(Cc1c[nH]c2ccc(O)cc12)C(=O)O` (stereo not drawn), for which the Potency entry in assay [1], in assay [2], in assay [3] and in assay [5] was “inactive” in each case. The Potency in assay [4] is 16.8 µM (active).
`C/C(=C\CC/C(C)=C/CC[C@]1(C)CCc2cc(O)cc(C)c2O1)CC/C=C(\C)C(=O)O`: the Potency result in assay [1], in assay [2], in assay [3] and in assay [5] was “inactive” each time. In assay [4], the Potency is 4.62 µM (active).
Take `CC(C)=CCc1c(O)cc2oc3cc(C)cc(O)c3c2c1C`: the Potency entry in assay [1], in assay [2] and in assay [5] was “inactive” each time. The Potency was 12 µM (active) in assay [3] and 4.74 µM (active) in assay [4].
With `Cc1cn2cc(CC(=O)N3CCC4(CC3)CN(Cc3ccc(-n5nccn5)cc3Cl)C4)nc2s1`, the Potency entry in assay [1], in assay [2], in assay [3], in assay [4] and in assay [5] was “inactive” throughout.
On to `C[C@H]1[C@H](C)CC[C@]2(C(=O)O)CC[C@]3(C)C(=CCC4[C@@]5(C)C[C@@H](O)[C@H](O)C(C)(C)C5CC[C@]43C)[C@H]12` (stereo partly drawn), for which the Potency result in assay [1], in assay [2], in assay [3], in assay [4], in assay [5] and in assay [6] was “inactive” each time.
With `COc1cc(O)cc2c1C(=O)OC(C)CCCCCCC2` (stereo not drawn), the Potency entry in assay [1], in assay [2], in assay [3], in assay [5] and in assay [6] was “inactive” throughout. The Potency in assay [4] is 11.9 µM (active).
For the compound `C=C1C[C@]23C[C@@]1(O)CC[C@H]2[C@@]12C=C[C@H](O)[C@@](C)(C(=O)O1)[C@H]2[C@@H]3C(=O)O`, the Potency entry in assay [1], in assay [2], in assay [3], in assay [4] and in assay [5] was “inactive” in each case.
As for `O=C(O)c1ccc(NC(=O)[C@H](CC2CCCC2)n2cnc(C(F)(F)F)c2)nc1`, the Potency result in assay [1], in assay [2], in assay [3], in assay [4], in assay [5] and in assay [6] was “inactive” throughout.
